# Assay results taken from the supplement of paper PMC12282887.
# ± gives the standard deviation of the averaged measurements.
# Legend:
# Assay in all cases: promoter activity interaction Z-score (Lux/OD deviation from empty-vector control); higher = stronger promoter induction by the compound
# [1] = tested on: E. coli BW25113 acrABp lux reporter
# Summary of the method: (§1)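 In 384-well plates, 40 µl LB Lennox cultures of E. coli BW25113 with low-copy luxCDABE promoter reporters grew at 37°C. Optical density at 600 nm and light output were recorded every 30 min for 12 h, with windows of 0–8 h for wild type and 1–9 h for deletion strains, and wells under 10% of the median growth value were left out. Each value is a Z-transformed residual of growth-normalised luminescence fitted against a control.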
# [2] = tested on: E. coli BW25113 marRABp lux reporter
# Summary of the method: as §1
# [3] = tested on: E. coli BW25113 micFp lux reporter
# Summary of the method: as §1
# [4] = tested on: E. coli BW25113 ompFp lux reporter
# Summary of the method: as §1
# [5] = tested on: E. coli BW25113 robp lux reporter
# Summary of the method: as §1
# [6] = tested on: E. coli BW25113 soxSp lux reporter
# Summary of the method: as §1
# [7] = tested on: E. coli BW25113 tolCp lux reporter
# Summary of the method: as §1
# [8] = 1 µg/ml, genetic background: wild type
# [9] = 1 µg/ml, genetic background: ΔmarA
# [10] = 1 µg/ml, genetic background: Δrob
# [11] = 1 µg/ml, genetic background: ΔsoxS
# [12] = 2.1 µg/ml, genetic background: wild type
# [13] = 2.1 µg/ml, genetic background: ΔmarA
# [14] = 2.1 µg/ml, genetic background: Δrob
# [15] = 2.1 µg/ml, genetic background: ΔsoxS
# [16] = 4.1 µg/ml, genetic background: wild type
# [17] = 4.1 µg/ml, genetic background: ΔmarA
# [18] = 4.1 µg/ml, genetic background: Δrob
# [19] = 4.1 µg/ml, genetic background: ΔsoxS
# [20] = 8.2 µg/ml, genetic background: wild type
smiles,measurement,setting,value
CO[C@H]1/C=C/O[C@@]2(C)Oc3c(C)c(O)c4c(O)c(c(/C=N/N5CCN(C)CC5)c(O)c4c3C2=O)NC(=O)/C(C)=C\C=C\[C@H](C)[C@H](O)[C@@H](C)[C@@H](O)[C@@H](C)[C@H](OC(C)=O)[C@@H]1C [Rifampicin],promoter activity interaction Z-score,[1]; [8],-0.791 ± 0.2
same,promoter activity interaction Z-score,[1]; [9],-0.655 ± 0.13
same,promoter activity interaction Z-score,[1]; [10],-0.627 ± 0.021
same,promoter activity interaction Z-score,[1]; [11],-0.932 ± 0.2
same,promoter activity interaction Z-score,[1]; [12],-0.695 ± 0.1
same,promoter activity interaction Z-score,[1]; [13],-0.516 ± 0.29
same,promoter activity interaction Z-score,[1]; [14],-0.838 ± 0.088
same,promoter activity interaction Z-score,[1]; [15],-0.731 ± 0.3
same,promoter activity interaction Z-score,[1]; [16],-0.811 ± 0.28
same,promoter activity interaction Z-score,[1]; [17],-0.168 ± 0.19
same,promoter activity interaction Z-score,[1]; [18],-1.06 ± 0.08
same,promoter activity interaction Z-score,[1]; [19],-1.31 ± 0.3
same,promoter activity interaction Z-score,[2]; [8],-0.547 ± 0.12
same,promoter activity interaction Z-score,[2]; [9],-0.978 ± 0.48
same,promoter activity interaction Z-score,[2]; [10],-0.432 ± 0.12
same,promoter activity interaction Z-score,[2]; [11],-0.415 ± 0.079
same,promoter activity interaction Z-score,[2]; [12],-0.461 ± 0.4
same,promoter activity interaction Z-score,[2]; [13],-1.18 ± 0.22
same,promoter activity interaction Z-score,[2]; [14],-0.469 ± 0.39
same,promoter activity interaction Z-score,[2]; [15],-0.423 ± 0.032
same,promoter activity interaction Z-score,[2]; [16],-1.1 ± 0.31
same,promoter activity interaction Z-score,[2]; [17],-1.23 ± 0.38
same,promoter activity interaction Z-score,[2]; [18],-0.719 ± 0.14
same,promoter activity interaction Z-score,[2]; [19],-0.7557 ± 0.006
same,promoter activity interaction Z-score,[3]; [8],-0.224 ± 0.14
same,promoter activity interaction Z-score,[3]; [9],-0.444 ± 0.16
same,promoter activity interaction Z-score,[3]; [10],-0.287 ± 0.055
same,promoter activity interaction Z-score,[3]; [11],-0.476 ± 0.024
same,promoter activity interaction Z-score,[3]; [12],-0.39 ± 0.23
same,promoter activity interaction Z-score,[3]; [13],-0.505 ± 0.12
same,promoter activity interaction Z-score,[3]; [14],-0.336 ± 0.076
same,promoter activity interaction Z-score,[3]; [15],-0.31 ± 0.041
same,promoter activity interaction Z-score,[3]; [16],-0.432 ± 0.21
same,promoter activity interaction Z-score,[3]; [17],-0.471 ± 0.047
same,promoter activity interaction Z-score,[3]; [18],-0.229 ± 0.029
same,promoter activity interaction Z-score,[3]; [19],-0.507 ± 0.018
same,promoter activity interaction Z-score,[3]; [20],-0.505 ± 0.31
same,promoter activity interaction Z-score,[4]; [8],-0.966 ± 0.35
same,promoter activity interaction Z-score,[4]; [9],-1.53 ± 0.33
same,promoter activity interaction Z-score,[4]; [10],-1.43 ± 0.2
same,promoter activity interaction Z-score,[4]; [11],-1.07 ± 0.04
same,promoter activity interaction Z-score,[4]; [12],-1.06 ± 0.5
same,promoter activity interaction Z-score,[4]; [13],-2.11 ± 0.12
same,promoter activity interaction Z-score,[4]; [14],-1.62 ± 0.39
same,promoter activity interaction Z-score,[4]; [15],-0.784 ± 0.23
same,promoter activity interaction Z-score,[4]; [16],-2.01 ± 0.86
same,promoter activity interaction Z-score,[4]; [17],-2.895 ± 0.0098
same,promoter activity interaction Z-score,[4]; [18],-2.58 ± 0.26
same,promoter activity interaction Z-score,[4]; [19],-1.59 ± 0.43
same,promoter activity interaction Z-score,[5]; [8],-0.184 ± 0.35
same,promoter activity interaction Z-score,[5]; [9],-0.802 ± 0.3
same,promoter activity interaction Z-score,[5]; [10],-0.501 ± 0.085
same,promoter activity interaction Z-score,[5]; [11],-0.537 ± 0.55
same,promoter activity interaction Z-score,[5]; [12],0.236 ± 0.31
same,promoter activity interaction Z-score,[5]; [13],-0.639 ± 0.41
same,promoter activity interaction Z-score,[5]; [14],-0.575 ± 0.22
same,promoter activity interaction Z-score,[5]; [15],-0.311 ± 0.2
same,promoter activity interaction Z-score,[5]; [16],-0.918 ± 0.011
same,promoter activity interaction Z-score,[5]; [17],-0.833 ± 0.44
same,promoter activity interaction Z-score,[5]; [18],-0.434 ± 0.68
same,promoter activity interaction Z-score,[5]; [19],-1.71 ± 0.29
same,promoter activity interaction Z-score,[6]; [8],-0.47 ± 0.0069
same,promoter activity interaction Z-score,[6]; [9],-0.3407 ± 0.0028
same,promoter activity interaction Z-score,[6]; [10],-0.44 ± 0.088
same,promoter activity interaction Z-score,[6]; [11],-1.04 ± 0.46
same,promoter activity interaction Z-score,[6]; [12],-0.551 ± 0.01
same,promoter activity interaction Z-score,[6]; [13],-0.657 ± 0.0084
same,promoter activity interaction Z-score,[6]; [14],-0.53 ± 0.048
same,promoter activity interaction Z-score,[6]; [15],-1.11 ± 0.17
same,promoter activity interaction Z-score,[6]; [16],-0.866 ± 0.076
same,promoter activity interaction Z-score,[6]; [17],-0.906 ± 0.027
same,promoter activity interaction Z-score,[6]; [18],-0.982 ± 0.24
same,promoter activity interaction Z-score,[6]; [19],-1.51 ± 0.17
same,promoter activity interaction Z-score,[6]; [20],-0.811 ± 0.051
same,promoter activity interaction Z-score,[7]; [8],-0.736 ± 0.25
same,promoter activity interaction Z-score,[7]; [9],-0.931 ± 0.48
same,promoter activity interaction Z-score,[7]; [10],-0.816 ± 0.4
same,promoter activity interaction Z-score,[7]; [11],-1.26 ± 0.3
same,promoter activity interaction Z-score,[7]; [12],-0.703 ± 0.32
same,promoter activity interaction Z-score,[7]; [13],-1.19 ± 0.18
same,promoter activity interaction Z-score,[7]; [14],-0.827 ± 0.14
same,promoter activity interaction Z-score,[7]; [15],-0.674 ± 0.63
same,promoter activity interaction Z-score,[7]; [16],-0.555 ± 0.72
same,promoter activity interaction Z-score,[7]; [17],-0.65 ± 0.61
same,promoter activity interaction Z-score,[7]; [18],-1.152 ± 0.0016
same,promoter activity interaction Z-score,[7]; [19],-0.717 ± 0.57
same,promoter activity interaction Z-score,[7]; [20],0.0561 ± 0.59
